Screening data deposited in PubChem BioAssay by The Scripps Research Institute Molecular Screening Center.
AHR activator: human AHR activation. actives 2.5% (n = 320,000). P35869. AHR-responsive luciferase reporter cells, luminescence. activation, % at 5 µM. AID 2796; in the data active means activation above about 47%
Target sequence (P35869 whole entry, looked up): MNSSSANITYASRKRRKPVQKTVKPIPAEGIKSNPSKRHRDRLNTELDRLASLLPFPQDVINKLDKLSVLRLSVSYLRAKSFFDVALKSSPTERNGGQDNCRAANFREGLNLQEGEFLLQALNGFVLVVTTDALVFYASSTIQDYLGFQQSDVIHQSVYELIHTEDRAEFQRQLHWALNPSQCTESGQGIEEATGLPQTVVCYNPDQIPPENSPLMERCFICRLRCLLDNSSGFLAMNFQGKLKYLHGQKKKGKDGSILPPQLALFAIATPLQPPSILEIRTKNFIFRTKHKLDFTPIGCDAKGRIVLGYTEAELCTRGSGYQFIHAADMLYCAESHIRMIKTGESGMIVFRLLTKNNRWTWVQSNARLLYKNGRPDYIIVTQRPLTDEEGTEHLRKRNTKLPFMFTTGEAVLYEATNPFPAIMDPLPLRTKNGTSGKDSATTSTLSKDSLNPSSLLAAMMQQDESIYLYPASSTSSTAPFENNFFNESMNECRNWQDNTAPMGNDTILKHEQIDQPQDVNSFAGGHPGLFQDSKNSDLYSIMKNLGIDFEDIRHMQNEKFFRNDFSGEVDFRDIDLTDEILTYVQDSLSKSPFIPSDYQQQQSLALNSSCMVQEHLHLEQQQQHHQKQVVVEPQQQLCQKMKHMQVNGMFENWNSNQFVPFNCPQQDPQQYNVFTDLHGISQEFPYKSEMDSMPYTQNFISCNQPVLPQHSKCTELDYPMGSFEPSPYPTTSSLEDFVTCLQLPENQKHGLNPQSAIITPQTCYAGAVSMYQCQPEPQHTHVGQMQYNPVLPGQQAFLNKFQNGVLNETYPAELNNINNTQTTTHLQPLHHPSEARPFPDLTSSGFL
ssDAF12 agonist: activates DAF-12 receptor from parasite S. stercoralis | AID 652126 | activation, % at 6.8 µM | actives 1% (n = 370,000) | HEK293 ssDAF-12/GRIP1 lit1-tk-luc reporter, luminescence; % of 3 µM dafachronic acid response;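 active means activation above the mean over all tested compounds plus 3 SD, cut at about 0.9% in these data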
hgDAF12 agonist: agonists of H. glycines DAF-12 nuclear receptor | activation, % at 6.8 µM | actives 1.8% (n = 370,000) | HEK293 GAL4-hgDAF12 UAS-luciferase reporter, agonist luminescence; normalized to butyrate control;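 active means activation above a cutoff set at the mean of all screened compounds plus 3 SD, cut at about 10% in these data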
DAX1 inh-1: inhibitors of human orphan nuclear receptor DAX1 (NR0B1). P51843. HEK293 Gal4-DAX1 luciferase reporter, luminescence. actives 0.99% (n = 340,000). inhibition, % at 6.75 µM. AID 504766;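 active means inhibition above the mean over all tested compounds plus 3 SD, cut at about 4.2% in these data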;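 further: inhibition shows as a rise in luminescence from relieved DAX1 repression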
DAX1 inh-2: DAX1 (NR0B1) inhibition, primary screen. HEK293T StAR-luciferase reporter, SF-1/DAX-1 repression relief. inhibition, % at 6.8 µM. actives 1.1% (n = 370,000). AID 652010;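 active means inhibition above the mean over all tested compounds plus 3 SD, cut at about 3.6% in these data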;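 further: higher inhibition means more luminescence from relief of DAX-1 repression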
hcDAF12 agonist: activators of H. contortus DAF-12 nuclear receptor; actives 1.4% (n = 370,000); activation, % at 6.8 µM; HEK293 hcDAF-12 lit1-tk-luc reporter, luminescence; 0% DMSO, 100% Δ7-dafachronic acid;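 active means activation above the mean of all tested compounds plus 3 SD, cut at about 5.5% in these data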
DAX1 conf: NR0B1 (human) inhibition, confirmation. shares compounds with DAX1 inh-2. inhibition, % at 6.8 µM. actives 87% (n = 2,400). HEK293T StAR-promoter luciferase reporter, SF-1/DAX-1 repression. AID 652134;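 active means inhibition above the average of every tested compound plus 3 SD, cut at about 3.8% in these data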;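 further: active compounds raise luminescence by relieving repression of the StAR reporter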
SF1 mutant ctr: nonselective inhibitor or artifact in SF-1 mutant DAX1 counter-screen; shares compounds with DAX1 inh-2; inhibition, % at 6.8 µM; HEK293 StAR-luciferase, SF-1 AF2 mutant, luminescence; actives 78% (n = 2,400);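 active means inhibition above the mean of all tested compounds plus 3 SD, cut at about 3% in these data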
LXRb hcDAF ctr: LXR-beta agonism as hcDAF-12 counter-screen | shares compounds with hcDAF12 agonist | HEK293 Gal4-LXR tk-luc reporter, luminescence, 24 h; normalized: DMSO 0%, positive control 100% | activation, % at 6.8 µM | 3,400 tested, under 10 active;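 active means mean percent activation of the reporter above a cutoff set as the average over tested compounds plus their standard deviation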
hcDAF12 ag: hcDAF-12 agonism, confirmation assay; shares compounds with hcDAF12 agonist; HEK293 hcDAF-12 lit1-tk-luc reporter, luminescence; % of Δ7-dafachronic acid response; activation, % at 6.8 µM; actives 61% (n = 3,400); AID 743032;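 active means mean activation across triplicate tests above the threshold derived from the earlier primary screen, cut at about 5.5% in these data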
Hits are given with their value; n = inactive; x = no result given. Rows were chosen to be rich in hits. Some 5.7% of all compounds tested hit in one or more screens of this group.

SMILES	AHR activator	ssDAF12 agonist	hgDAF12 agonist	DAX1 inh-1	DAX1 inh-2	hcDAF12 agonist	DAX1 conf	SF1 mutant ctr	LXRb hcDAF ctr	hcDAF12 ag
Cc1ccnc(NC(=O)c2sc3ccccc3c2Cl)c1	n	n	16	n	8.0	8.7	6.9	n	n	10
Cc1c(Cl)c([N+](=O)[O-])nn1CCCC(=O)NC1CCCCC1	n	n	n	n	n	n	x	x	x	x
COc1ccc(-c2cn3c4c(sc3n2)CCCC4)cc1	68	1.3	13	n	5.1	17	12	7.9	n	20
CC(C)(C)c1ccc(C(=O)Nc2cnccn2)cc1	n	n	n	n	5.3	6.7	14	7.3	n	n
Clc1ccc(-c2cn3c(n2)-c2ccccc2C3)cc1Cl	62	2.0	20	n	5.9	17	9.2	6.4	n	15
OC1c2cc(Cl)cc(Cl)c2N=C2CCCN21 (stereo not given)	x	n	n	x	n	n	x	x	x	x
C=CCc1c(NCCO)nc(C)[nH]c1=O	n	x	x	n	x	x	x	x	x	x
Cc1ccc(/C=N/Nc2cccc(C(=O)O)c2)s1	n	2.5	27	n	8.3	12	17	8.5	n	14
COC(=O)/C=C/c1ccc(OC(=O)OC)c(OC(=O)OC)c1	n	n	n	n	n	n	x	x	x	x
CC(=O)Nc1nc2ccccc2n1Cc1ccc(Cl)cc1	n	n	n	n	n	n	x	x	x	x
CC(=O)N1N=C(c2ccc(Br)cc2)CC1c1cn(C)c2ccccc12 (stereo not given)	n	n	n	n	n	n	x	x	x	x
Cc1ccc2nc(CSc3nc(C)cc(C)c3C#N)[nH]c2c1	n	2.0	n	n	5.8	17	14	7.4	n	20
COc1ccc(C(=O)/C=C2\Sc3ccccc3N2C)cc1	50	5.9	28	x	5.7	19	16	9.8	n	18
COc1cccc(NC(=O)c2ccc3c(c2)CCN3S(C)(=O)=O)c1	n	n	n	n	n	n	x	x	x	x
CN(C)Cc1c(C(C)(C)O)[nH]c2ccccc12	x	n	n	x	n	n	x	x	x	x
O=C(c1c(Cl)nc2sccn12)N(C(=O)c1c(Cl)nc2sccn12)c1ccc(Cl)cn1	n	1.2	n	n	5.4	7.9	11	3.0	n	11
O=C(CCNC(=O)c1ccc([N+](=O)[O-])cc1)Oc1ccc(F)c(F)c1	n	n	n	n	n	n	x	x	x	x
Cc1cc(C(=O)NC2CCC(C)CC2)c(C)o1 (stereo not given)	n	n	n	n	7.5	13	14	6.7	n	7.7
CC(C)Cc1cc(C(=O)Nc2ccc3c(c2)OCO3)no1	n	1.5	13	n	7.3	7.5	14	7.2	n	n
Cc1cnc(NC(=O)c2sc3ccccc3c2Cl)s1	n	3.1	30	n	5.4	17	6.4	n	n	17
O=C(Nc1ccccc1)Nc1ccc(C(=O)N2CCCC2)cc1	n	n	17	n	4.9	8.8	13	7.5	n	6.9
CCN1C(=O)[C@H]2[C@H]3CN=C(SCc4ccc(C)cc4)N3[C@@](C)(C(=O)OC)[C@H]2C1=O	x	n	n	n	n	n	x	x	x	x
Cn1c(=O)[nH]c(=O)c2c1nc(SCC(=O)O)n2CCc1ccccc1	n	n	n	n	n	n	x	x	x	x
NC(=O)C1CCN(c2nc(-c3ccccc3-c3ccccc3)cs2)CC1	n	n	n	n	n	n	x	x	x	x
Cc1nn(C)cc1S(=O)(=O)Nc1ccc(F)c(F)c1	n	n	n	n	n	n	x	x	x	x
SMILES	AHR activator	ssDAF12 agonist	hgDAF12 agonist	DAX1 inh-1	DAX1 inh-2	hcDAF12 agonist	DAX1 conf	SF1 mutant ctr	LXRb hcDAF ctr	hcDAF12 ag
Cc1ccc2oc(C(=O)NCCC3CCCCO3)c(C)c2c1 (stereo not given)	x	n	13	n	10	8.5	7.5	4.2	n	14
CC(C)(C)c1ccc(Nc2n[nH]c3ccccc23)cc1	x	2.9	28	x	11	13	12	4.6	n	20
Nc1cccc2c1CN(C1CCC(=O)NC1=O)C2=O (stereo not given)	x	n	n	x	n	n	x	x	x	x
Cn1cc(Cl)c(C(=O)Nc2nc3ccccc3s2)n1	n	3.3	19	n	7.0	21	14	7.3	n	18
COc1ccc(NC(=O)c2cc3ccccn3n2)cc1	n	n	n	n	7.9	9.2	15	5.8	n	5.8
Cc1ccc(C(=O)Nc2ccc3ccccc3c2)cc1	n	n	n	n	n	n	x	x	x	x
COc1cccc(NC(=O)N2CCCCCC2)c1	n	n	n	n	4.6	7.7	5.7	4.0	n	n
O=C(N/N=C\c1cccnc1)c1ccc(Cl)cc1Cl	n	x	x	n	x	x	x	x	x	x
Cc1ccnc(NC(=O)/C=C/c2ccccc2Cl)c1	n	1.4	13	n	5.3	8.9	8.6	4.7	n	9.3
Clc1cnc(N/N=C/c2ccco2)c(Cl)c1	n	n	11	n	4.8	7.9	14	8.8	n	8.0
CC1(CO)COC(c2ccccc2)=N1 (stereo not given)	n	n	n	n	n	n	x	x	x	x
COc1ccc(CCNC(=O)CN(Cc2ccc(Cl)cc2)S(C)(=O)=O)cc1OC	n	n	n	n	n	n	x	x	x	x
Fc1ccc(-c2cnn3c(-c4cccs4)ccnc23)cc1	x	3.9	33	4.9	7.2	32	18	11	n	23
COc1ccc2oc(=Nc3ccccc3)c(-c3nc4ccccc4[nH]3)cc2c1	n	3.8	21	n	5.0	22	3.7	n	n	8.0
COc1cc(/C=C2\SC(=Nc3ccccc3OC)NC2=O)ccc1O	n	n	n	n	n	n	x	x	x	x
COc1cccc(C2N=C(c3ccccc3C)NO2)c1OC (stereo not given)	n	n	n	n	n	n	x	x	x	x
CCCCN1CN2Cc3cc(F)ccc3C2CS1(=O)=O (stereo not given)	x	n	n	x	n	n	x	x	x	x
CCCc1nc2ccc(C)cn2c1Cc1ccccc1	x	1.3	n	x	4.6	7.2	n	3.8	n	7.3
C/C(=N\NC(=O)c1csc(C)c1C)c1ccco1	n	n	n	n	n	n	x	x	x	x
Cc1cc(C)c2nc(-c3ccccn3)cc(C(=O)NCc3cc(C)n(C)n3)c2c1	n	n	n	n	n	n	x	x	x	x
